According to the supplement of paper PMC7156485:

test system: TDF; experiment: H1.0 immunofluorescence intensity relative to DMSO (% of DMSO); higher = stronger H1.0 induction, active = 120 or more; conditions: concentration: 10 µM; 24 h
Method in brief: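 HCC1569 and TDF cells (800 per well, 384-well plates, RPMI with 10% FBS) were treated with compounds at 10 µM for 24 h at 37 °C, in triplicate. Cells were fixed in 3.7% formaldehyde and stained with a rabbit anti-H1.0 antibody, an AlexaFluor 647 secondary and DAPI; six fields per well were imaged at ×10. H1.0 nuclear intensity or cell number is expressed as percent of the plate DMSO control, taking the median of replicates. HCC1569 values were smoothed for positional effects.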
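Note: TDF is a line of transformed human dermal fibroblasts of mesenchymal origin.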

H1.0 immunofluorescence intensity, active:
O=C1NCCN1CCN1CCC(c2cn(-c3ccc(F)cc3)c3ccc(Cl)cc23)CC1 213

H1.0 immunofluorescence intensity, inactive:
CC(C[N+](C)(C)C)OC(N)=O (stereo not drawn) [Carbamyl-beta-methylcholine] 89.1, NC(CCC(=O)NC(CSN=O)C(=O)NCC(=O)O)C(=O)O (stereo not given) [S-Nitrosoglutathione] 88.7, Cl.NO [Hydroxylamine hydrochloride] 97.8, CCCCCC=CCC(O)C=Cc1cccc(CC(O)CCCCO)n1 (stereo not given) 95.9, Nc1ccc(S(=O)(=O)Nc2ncccn2)cc1 [Sulfadiazine] 95.6, CS(=O)(=O)O.C[C@H](NCc1ccc(OCc2cccc(F)c2)cc1)C(N)=O 97.6, C#CC(N)CCC(=O)O (stereo not given) [gamma-Acetylinic GABA] 93.2, N=C1Sc2ccccc2C2=NCCCN12 91.9, O=C(NCCN1CCC(n2c(=O)[nH]c3cc(Cl)ccc32)CC1)c1ccc(F)cc1 96.6, Nc1nc(=O)c2nc(Br)n(C3OC4COP(=O)([O-])OC4C3O)c2[nH]1.[Na+] (stereo not given) [8-Bromo-cGMP sodium] 93.4, COC(=O)NC(C(=O)NC(Cc1ccccc1)C(O)CN(Cc1ccc(-c2ccccn2)cc1)NC(=O)C(NC(=O)OC)C(C)(C)C)C(C)(C)C (stereo not given) [Atazanavir] 109, CCCCCCCCCCCCCCCCCCCCCC(=O)O [Docosanoic acid] 101, COc1ccc(-c2ccc3cc(C(=O)O)ccc3c2)cc1C12CC3CC(CC(C3)C1)C2 [Adapalene] 99.5, Cl.c1ccc2c(c1)CCCC2C1=NCCN1 (stereo not given) [Tetrahydrozoline hydrochloride] 89.8, Nc1cc(-c2ccncc2)c[nH]c1=O [amrinone] 100, CN(C)CCCOC1C(C(O)CO)OC2OC(C)(C)OC21.Cl (stereo not given) [Amiprilose hydrochloride] 82.4, O=C(NCCCCCCNC(=O)ON=C1CCCCC1)ON=C1CCCCC1 98, Cn1c2ccccc2c2c3c(c4c5ccccc5n(CCC#N)c4c21)CNC3=O 90.7, O=C1CC(c2ccccc2)Oc2cc(O)cc(O)c21 (stereo not given) [Pinocembrin] 99, CC1OC(n2cc(F)c(=O)[nH]c2=O)C(O)C1O (stereo not given) [Doxifluridine] 98.3, N[C@H](CCC(=O)NCS(=O)(=O)O)C(=O)O [gamma-D-Glutamylaminomethylsulfonic acid] 96.1, O=c1c(O)c(-c2cc(O)c(O)c(O)c2)oc2cc(O)ccc12 [Robinetine] 98.3, CCCCc1oc2ccccc2c1C(=O)c1cc(I)c(OCCN(CC)CC)c(I)c1.Cl [Amiodarone hydrochloride] 98.9, CCCCOc1cc(CC2CNC(=O)N2)ccc1OC (stereo not given) 85.3, O=c1oc2cc(O)ccc2c2oc3cc(O)ccc3c12 [Coumestrol] 97.6, COc1cc2nccc(Oc3ccc(NC(=O)Nc4ccc(F)cc4F)c(F)c3)c2cc1OC 103, CCCCC=CCCCCCCCC(=O)O [9(Z)-Tetradecenoic acid] 104, COc1ccc2cc(C(C)C(=O)O)ccc2c1 (stereo not given) [Naproxen] 98.1, CCC(CCC(C)C1CCC2C3CC=C4CC(O)CCC4(C)C3CCC12C)C(C)C (stereo not given) 105, CCCCN1CCC(n2c(=O)[nH]c3ccccc32)CC1.O=C(O)C(=O)O [NS 521 oxalate] 86.7, Cl.Cl.Cl.Ic1ccc(N2CCN(Cc3c[nH]c4ncccc34)CC2)cc1 [L-750,667 trihydrochloride] 103, CC12CCC(=O)C=C1CCC1C2CCC2(C)C1CCC2(O)C(=O)CO (stereo not given) [Cortexolone] 90.2, Nc1c2c(nc3ccccc13)CCCC2O.O=C(O)C=CC(=O)O (stereo not given) [Hydroxytacrine] 91.5, CC(CN1c2ccccc2Sc2ccccc21)N(C)C.Cl (stereo not given) [Promethazine hydrochloride] 109, N#Cc1c(O)c2c(-c3ccc(-c4ccccc4O)cc3)csc2[nH]c1=O 98.8, Cn1c(=O)c2[nH]c(-c3ccccc3)nc2n(C)c1=O [1,3-Dimethyl-8-phenylxanthine] 88, O=C(Nc1cccc2c(=O)cc(-c3nn[nH]n3)oc12)c1ccc(OCCCCc2ccccc2)cc1 [Pranlukast] 101, COc1ccc(C(=O)Nc2sc3c(c2C(N)=O)CCCC3)cc1OC [Flt-3 Inhibitor] 94.7, C#CCN1C(C)=C(C(=O)OC)C(c2cccc([N+](=O)[O-])c2)C(C(=O)OCC)=C1C (stereo not given) 89.2
